MCF10A rerep: DNA re-replication induction in MCF 10a cells | MCF 10A DNA re-replication, Hoechst nuclear intensity, 48 h | Potency, µM (highest dose often 46.1 µM), without a hit: at the top dose activity, positive = re-replication, actives largely listed as activators | hit rate 2.9% among 350,000 | AID 624296; further: % of control where 0% means no effect; nearly all actives have a fitted effect of over 50% in size
KB-V1 MDR tox: kills drug-selected multidrug resistant KB-V1 cells; KB-V1 MDR cells viability, CellTiter-Glo, 72 h; Potency, µM (series often up to 46.1 µM), most hits filed as cytotoxic; hit rate 3.4% among 400,000; AID 1347076; further: on the % scale 0 is the no-effect control and ±100 the full control effect; nearly all actives have a fitted effect of over 60% in size
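Cytotoxicity via CellTiter-Glo luminescence after 72 h compound exposure at 37 degrees C. Cells: drug-selected KB-V1 line, DMEM phenol-red free plus 10% FBS. Compounds tested at multiple concentrations; normalized data fitted to concentration-effect curves.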
SW480 rerep: induces DNA re-replication in SW480 colon adenocarcinoma cells; Potency, µM (top dose mostly 46.1 µM), inactives show at the highest dose re-replication activation, usual class: activators; hit rate 1.8% among 340,000; SW480 DNA re-replication, Hoechst DNA content imaging, 48 h; further: % of control where 0% means no effect; nearly all actives have a fitted effect of over 55% in size
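Cells (250 per well) received 23 nL compound or DMSO by pin tool and were kept 48 hr at 37 C, 5% CO2. Nuclei were then stained with Hoechst for 40 min and scanned for DNA content.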
HT1080 IDH1KD tx: HT-1080 IDH1 knockdown cell toxicity (counter line) | HT-1080 IDH1 knockdown viability, ATP luminescence, 48 h | Potency, µM (top dose mostly 46.1 µM), without a hit: at the top dose activity, negative = toxicity, most hits filed as cytotoxic | hit rate 2% among 360,000 | AID 686971;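 further: 0% = DMSO wells and -100% = cell-free medium wells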
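Assay cells: HT-1080 with IDH1 knockdown, 750 per well, RPMI/5% FBS. Exposure: 48 h at 37 °C following 2 h pre-incubation. Read: CellTiter-Glo luminescence; fitted concentration-response, curve class assigned.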
KB-3-1 tox: kills parental KB-3-1 adenocarcinoma cells; KB-3-1 viability, CellTiter-Glo ATP luminescence, 72 h; Potency, µM (series often up to 46.1 µM), usual class: cytotoxic; hit rate 1.4% among 400,000; AID 1347075; further: on the % scale 0 is the no-effect control and ±100 the full control effect; nearly all actives have a fitted effect of over 60% in size
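KB-3-1 parental drug-naive adenocarcinoma cells in DMEM/10% FBS, incubated 72 h at 37 C with pin-transferred compounds across a concentration series. Viability by CellTiter-Glo luminescence; concentration-response curves fitted after normalization.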
HT1080-NT tox: kills 2HG-producing HT-1080-NT fibrosarcoma cells. hit rate 1.6% among 360,000. HT-1080-NT fibrosarcoma viability, CellTiter-Glo ATP luminescence, 48 h. AID 686970. Potency, µM (doses to about 46.1 µM), for the others: top-dose activity, negative = less viability, hits mostly cytotoxic;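 further: NT is the 2HG producing partner of a matched IDH1 knockdown line; 0% = DMSO-treated cells and -100% = media-only wells without cells; nearly all actives have a fitted effect of over 55% in size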
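Viability of the 2HG-overproducing fibrosarcoma line after 48 hours of compound exposure at 37 degrees C was determined by luminescence with CellTiter-Glo, and concentration-effect curves were then fitted and categorized.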
* hit, by the source's call; i = inactive; ? = inconclusive; . = no result shown. The list is not random: actives were taken first. Their share in the collection is about 7.9%. The call rests on the fitted dose curve; in most records, active means well fitted curve in the direction sought with a large enough effect; inconclusive means small, poorly fitted or top-dose-only effect, or another doubt; inactive means no such curve, though single readings can be large; an effect the other way counts as inactive or inconclusive. Potency means the concentration at half of the fitted maximal effect.

SMILES | MCF10A rerep | KB-V1 MDR tox | SW480 rerep | HT1080 IDH1KD tx | KB-3-1 tox | HT1080-NT tox
Cc1nn(Cc2ccccc2Cl)c(Cl)c1C(=O)OCC(=O)NC(=O)NC1CCCCC1 | ? | 16µM* | -11% | -4% | i | -5%
COc1ccccc1C1SCC(=O)Nc2c1c(C)nn2-c1cccc(C)c1 (stereo unspecified) | . | i | . | . | i | .
CCCc1cc(-c2n[nH]c(C(=O)OCC)c2-c2cscn2)c(O)cc1O | ? | i | -13% | ? | i | 1%
CC(C)Nc1nc(NC(C)C)nc(N(C#N)CCOc2ccc(Cl)cc2Cl)n1 | 18µM* | ? | ? | ? | i | ?
CCOC(=O)C1=C(N)OC2=C(C(=O)CCC2)[C@]12C(=O)N(CC(N)=O)c1ccccc12 | 0% | i | -2% | -4% | i | 0%
CCc1ccc(N2NC(=O)/C(=C/C=C/c3ccco3)C2=O)cc1 | 21µM* | i | 17% | 5% | i | 7%
CC(C)C(=O)Nc1ccc(C(=O)NCc2cccnc2)cc1 | 6% | i | 0.52µM* | 23µM* | i | ?
Cc1c(C(=O)NCCC2=CCCCC2)oc2ccc(S(=O)(=O)N3CCC4(CC3)OCCO4)cc12 | ? | 16µM* | 24% | -27% | ? | -11%
CC1(C(=O)O)CCCC2(C)c3cc(O)ccc3CCC12 (stereo unspecified) | 18µM* | i | -13% | -4% | i | -2%
S=C(NCCc1ccccc1)N1Cc2cc(Br)ccc2-n2nncc2C1 | . | ? | . | ? | i | ?
O=c1oc2ccccc2c(O)c1C(c1ccccn1)c1c(O)c2ccccc2oc1=O | -3% | i | -7% | 0% | i | -2%
CCCCn1c(=O)c(C(=O)Nc2ccc(C)cn2)c(O)c2ccccc21 | -2% | ? | -3% | 8% | i | 3%
C=CC[C@]1(O)CCC2C3CCC4=CCCCC4C3CCC21C (stereo partly specified) | 19µM* | . | 5% | . | . | .
O=c1c2ccccc2nc(/C=C/c2ccc(O)cc2)n1-c1ccccc1O | 21µM* | i | 17% | -18% | 21µM* | -10%
CCC12C=CCN3CCC4(c5cc(Br)c(OC)cc5N(C)C4C(O)(C(=O)OC)C1OC(C)=O)C32 (stereo unspecified) | -1% | i | 10% | -20% | i | -19%
CCOc1ccc(-c2cc(C)[n+](CCc3ccc(OC)c(OC)c3)c(-c3ccc(OCC)cc3)c2)cc1 | 14% | i | 6% | 16µM* | 5.8µM* | 21µM*
Cc1c(C(=O)O)cc(-c2ccccc2)n1Cc1ccccc1 | -6% | i | -3% | -9% | i | -10%
CN1CCC(=O)N(CCN=[N+]=[N-])CC1 | 4% | i | -10% | 17% | i | 14%
O=[N+]([O-])c1ccc(N2CCNCC2)cc1NCc1ccco1 | 22% | i | 1% | 2% | i | 6%
O=[N+]([O-])c1c(Cl)c(Cl)c(Cl)c(Cl)c1Cl | 0% | i | -3% | . | i | .
COC(=O)C1=C(c2cc3ccccc3o2)C[C@@H]2CC[C@H]1N2C(=O)N1CCCC1 | -8% | i | -2% | 0% | ? | 4%
C[C@H]1O[C@@H](OC2CC[C@]3(C=O)[C@H]4CC[C@]5(C)[C@@H](C6=CC(=O)OC6)CC[C@]5(O)[C@@H]4CC[C@]3(O)C2)CC2OC(C)(C)OC21 (stereo partly specified) | ? | ? | ? | 0.1µM* | ? | 0.18µM*
C[C@@H]1CN([C@H](C)CO)C(=O)c2c(c3ccccc3n2C)-c2ccccc2CO[C@H]1CN(C)Cc1ccc(-c2ccccc2)cc1 | . | ? | . | 16µM* | ? | 21µM*
COc1cc(/C=C2\C(=O)NC(=O)N(c3ccccc3)C2=O)cc(OC)c1OC | -6% | i | -1% | 12% | i | 10%
C[C@]12CCC(=O)C=C1CCC1C2CC[C@@]2(C)C1CC[C@@]2(O)CC#N (stereo partly specified) | -3% | i | 5% | 4% | i | 7%
SMILES | MCF10A rerep | KB-V1 MDR tox | SW480 rerep | HT1080 IDH1KD tx | KB-3-1 tox | HT1080-NT tox
CCOC(=O)C1=C(Cc2ccc(Cl)cc2)C(=O)c2ccccc2C1=O | ? | ? | ? | 10µM* | i | 11µM*
COC(=O)C1=C(c2ccc(F)cc2OCc2ccccc2)C[C@@H]2CC[C@H]1N2C(=O)NCCN1CCOCC1 | 0.58µM* | i | ? | 0% | i | 2%
O=C1CN=C(c2ccccc2)c2cc([N+](=O)[O-])ccc2N1 | -8% | i | -38% | -3% | i | 6%
COC(=O)C1=C(c2cc3ccccc3s2)C[C@@H]2CC[C@H]1N2C(=O)NCc1ccc(C(F)(F)F)cc1 | ? | 18µM* | -7% | ? | ? | ?
CCOC(=O)[C@]12Cc3ccccc3[C@H]1N(CCC(=O)OC)C(=O)c1cc(OC)ccc12 | . | 9.2µM* | . | ? | ? | ?
CCCNc1oc(-c2cccc3ccccc23)nc1C#N | ? | i | -7% | -16% | i | -5%
Cc1ccccc1-n1c(/C=C/c2ccccn2)nc2ccccc2c1=O | 18µM* | ? | 27% | -5% | i | -26%
CC(=NCc1ccc(F)cc1)c1c(O)n(C)c(=O)n(C)c1=O | ? | ? | -15% | ? | 5.8µM* | 0%
COc1ccc(CNCCc2c(C)[nH]c3ccc(OC(F)(F)F)cc23)c(OC)c1 | 21µM* | 7.3µM* | ? | 23µM* | ? | 21µM*
Ic1ccccc1CN[C@@H]1C2CCN(CC2)[C@@H]1C(c1ccccc1)c1ccccc1 | ? | 16µM* | -2% | 21µM* | ? | 18µM*
CN1C(=O)C(=Cc2ccccc2OCc2ccccc2Cl)C(=O)N(C)C1=O | ? | i | ? | 16µM* | ? | 16µM*
COc1cc2c(c(OC)c1OC)-c1ccc(C(=O)O)cc1[C@@H](NC(C)=O)CC2 | -1% | i | -1% | . | i | .
O=c1[nH]c2ccccc2n1C1CCN(C(c2cc3ccccc3o2)c2nnnn2Cc2ccccc2)CC1 (stereo unspecified) | . | ? | . | 8.2µM* | ? | 10µM*
COc1ccc(CC2(CCc3ccccn3)C(=O)NC(=O)N(c3ccccc3C)C2=O)cc1OC (stereo unspecified) | -1% | i | 0% | 13% | i | 4%
CCC(=NCC1CCCO1)c1c(O)n(-c2ccccc2)c(=O)[nH]c1=O (stereo unspecified) | -16% | i | 15% | 0% | i | 0%
CC(C)c1ccc(N2C(=O)NC(=O)/C(=C/C=C/c3ccco3)C2=O)cc1 | 6.5µM* | ? | ? | ? | 15µM* | 21%
